Consider six compounds from PubChem BioAssay (EPA / NIEHS).

The nature of assay [1]: ATG_E_Box_CIS: Attagene CIS-FACTORIAL HepG2 Assay for human Enhancer Box (E-box) (AID 2282936). Conditions: HepG2 E-box cis-reporter transcription, actives raise or lower the signal. The method in brief:
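Endogenous transcription factor activity was sensed in human HepG2 liver cells through transfected cis-promoter reporter units. After 24 h of dosing, total RNA was reverse-transcribed and reporter cDNA resolved by capillary electrophoresis.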

Assay [2] is described as follows: ATG_M_61_CIS: Attagene CIS-FACTORIAL HepG2 Assay for M61 Transcription Factor (Internal Marker) (AID 2282937). The conditions noted are these: HepG2 Attagene CIS-FACTORIAL M61 internal marker reporter; actives raise or lower the signal. The method in brief:
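Using transiently transfected HepG2 liver cells, reporter transcript levels were assessed 24 h post-dosing by RT-PCR and capillary electrophoresis. Changes in either direction were fitted relative to DMSO controls.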

Assay [3] in a line: ATG_EGR_CIS: Attagene CIS-FACTORIAL HepG2 Assay for human Early Growth Response 1 (EGR1) (AID 2282938). The conditions noted are these: HepG2 Attagene CIS-FACTORIAL EGR reporter mRNA; actives raise or lower the signal. The method in brief: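 Fluorescent capillary-electrophoresis signal of reporter cDNA fragments serves as read-out. HepG2 cells bear transiently transfected cis-promoter reporter units and are exposed 24 h; gain- or loss-of-signal is fitted against DMSO.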

A short description of assay [4]: ATG_M_19_CIS: Attagene CIS-FACTORIAL HepG2 Assay for M19 Transcription Factor (Internal Marker) (AID 2282939). The conditions noted are these: HepG2 Attagene CIS-FACTORIAL M19 internal marker reporter; actives raise or lower the signal. The method in brief:
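HepG2 cells transiently transfected with cis-regulated multiple reporter transcription units were dosed for 24 h; reporter mRNA was quantified by RT-PCR, 6-FAM primer-extension labelling, HpaI digestion and capillary electrophoresis, with bidirectional fitting against DMSO baseline.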

The nature of assay [5]: ATG_Ets_CIS: Attagene CIS-FACTORIAL HepG2 Assay for human Erythroblast Transformation Specific (ETS) (AID 2282941). The conditions noted are these: HepG2 ETS cis-reporter transcription; AC50: actives raise or lower the signal unless noted; outcome: actives raise or lower the signal unless noted. The method in brief:
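Cis-regulated reporter mRNA induction in HepG2 (transient transfection), 24 h exposure, RT-PCR plus capillary electrophoresis detection; DMSO serves as negative control and baseline.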

The target of assay [6] is Hepatocyte nuclear factor 3-beta (Homo sapiens) (UniProt Q9Y261). Put plainly: ATG_FoxA2_CIS: Attagene CIS-FACTORIAL HepG2 Assay for human Forkhead box A2 (FOXA2) (AID 2282942). Conditions: HepG2 cis-reporter transcription factor activity, 24 h; actives raise or lower the signal. The method in brief:
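Fluorescence signal of reporter cDNA fragments, separated by capillary electrophoresis, reflects endogenous transcription factor activity in transfected HepG2 after 24 h. Both increases and decreases fitted against DMSO.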

Assay [7] can be described thus: ATG_FoxO_CIS: Attagene CIS-FACTORIAL HepG2 Assay for human Forkhead box O (FoxO) (AID 2282943). Conditions: HepG2 Attagene cis-reporter, FoxO element, mRNA; actives raise or lower the signal. The method in brief:
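Values reflect reporter mRNA induction or loss in HepG2 cells 24 h post-dosing, fitted bidirectionally with DMSO as negative control and baseline. Detection used RT-PCR and fluorescence capillary electrophoresis.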

A short description of assay [8]: ATG_GATA_CIS: Attagene CIS-FACTORIAL HepG2 Assay for human GATA Binding Protein (AID 2282944). The conditions noted are these: HepG2 GATA cis-element reporter, Attagene multiplex mRNA; actives raise or lower the signal. The method in brief:
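HepG2 cells transiently transfected with multiplexed cis-element reporter units reflecting endogenous transcription factor activity; reporter mRNA measured after 24 h dosing by RT-PCR, 6-FAM labeling, HpaI digestion and capillary electrophoresis. Bidirectional fitting versus DMSO baseline.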

Assay [9] in a line: ATG_GLI_CIS: Attagene CIS-FACTORIAL HepG2 Assay for human Zinc Finger Protein GLI1 (AID 2282945). Conditions: HepG2, Attagene cis-factorial reporter mRNA, GLI element; actives raise or lower the signal. The method in brief:
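HepG2 cells transiently transfected with cis-promoter multiplexed reporter units report endogenous transcription factor activity. After 24 h chemical exposure, reporter mRNA was quantified by RT-PCR, 6-FAM labelling, HpaI digestion and capillary electrophoresis, with bidirectional fitting against DMSO.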

Assay [10] can be described thus: ATG_GRE_CIS: Attagene CIS-FACTORIAL HepG2 Assay for human Glucocorticoid Response Elements (GRE) (AID 2282947). Conditions: HepG2 GRE cis-reporter, Attagene multiplex mRNA; AC50: actives raise or lower the signal unless noted; outcome: actives raise or lower the signal unless noted. The method in brief: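 Cells (HepG2) bearing transfected cis-promoter reporter transcription units were treated with chemical for 24 hours. Reporter mRNA was measured via RT-PCR with capillary electrophoresis, and activity was fitted in both directions relative to DMSO.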

Assay [11] in a line: ATG_ISRE_CIS: Attagene CIS-FACTORIAL HepG2 Assay for human Interferon Regulatory Factor 1 (IRF1) binding to an Interferon-Stimulated Response Element (ISRE) (AID 2282948). The conditions noted are these: HepG2 ISRE cis-reporter (Attagene), mRNA transcription readout; actives raise or lower the signal. The method in brief:
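Multiplexed mRNA reporter readout in human liver HepG2 cells: cis-element-driven reporters transfected, compound added for 24 h, transcripts amplified, fluorescently labelled and sized by capillary electrophoresis; curve fitting bidirectional against DMSO.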

Assay [12] in a line: ATG_M_32_CIS: Attagene CIS-FACTORIAL HepG2 Assay for M32 Transcription Factor (Internal Marker) (AID 2282949).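 Also: background control marker of the multiplexed CIS panel rather than a real target.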 The conditions noted are these: HepG2 Attagene cis-factorial M32 reporter, mRNA; actives raise or lower the signal. The method in brief: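 HepG2 transfectants (cis-regulated reporter transcription units) dosed 24 h. Reporter mRNA by RT-PCR plus CE, analysed as gain or loss relative to DMSO.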

Assay [13] is described as follows: ATG_M_06_CIS: Attagene CIS-FACTORIAL HepG2 Assay for M06 Transcription Factor (Internal Marker) (AID 2282950). The conditions noted are these: HepG2 Attagene CIS-FACTORIAL M06 internal marker reporter; actives raise or lower the signal. The method in brief:
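HepG2 cells transiently transfected with cis-regulated multiple reporter transcription units were exposed to chemical for 24 h; reporter mRNA was quantified by RT-PCR, 6-FAM primer labelling, HpaI digestion and capillary electrophoresis, fitted bidirectionally against DMSO.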

The target of assay [14] is Hypoxia-inducible factor 1-alpha (Homo sapiens) (UniProt Q16665). Put plainly: ATG_HIF1a_CIS: Attagene CIS-FACTORIAL HepG2 Assay for human Hypoxia Inducible Factor 1 (HIF1A) (AID 2282951). Conditions: HepG2 Attagene cis-factorial HIF1a reporter transcription; actives raise or lower the signal. The method in brief: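 Endogenous-TF cis reporter readout, human HepG2 cells, 24 h incubation; mRNA detected via RT-PCR and capillary electrophoresis fluorescence; DMSO-normalised bidirectional fitting.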

In assay [15] the target is Heat shock factor protein 1 (Homo sapiens) (UniProt Q00613). Put plainly: ATG_HSE_CIS: Attagene CIS-FACTORIAL HepG2 Assay for human Heat Shock Transcription Factor 1 (HSE) (AID 2282953). The conditions noted are these: HepG2 HSE cis-reporter, Attagene RNA transcription; actives raise or lower the signal. The method in brief: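 HepG2 cells transiently transfected with multiple reporter transcription units under cis-regulatory promoter control, measuring endogenous transcription factor activity. After 24 h chemical exposure, reporter mRNA quantified by RT-PCR, fluorescent labelling, HpaI digestion and capillary electrophoresis; bidirectional fit versus DMSO.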

Assay [16] in a line: ATG_MRE_CIS: Attagene CIS-FACTORIAL HepG2 Assay for human Metal Responsive Element (MRE) (AID 2282954). The conditions noted are these: HepG2 MRE cis-reporter transcription, Attagene multiplex; actives raise or lower the signal. The method in brief:
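Cells were transfected with cis-promoter reporter transcription units, then dosed for 24 h. RNA was reverse-transcribed, amplified, fluorescently labelled and resolved by capillary electrophoresis, and activity was fitted in both directions relative to DMSO.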

The nature of assay [17]: ATG_PBREM_CIS: Attagene CIS-FACTORIAL HepG2 Assay for human Phenobarbital-responsive Enhancer Module (PBREM) (AID 2282955). Conditions: HepG2 PBREM cis-reporter, Attagene multiplexed transcription; actives raise or lower the signal. The method in brief:
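Readout: reporter mRNA, fluorescent RT-PCR fragments separated by capillary electrophoresis. System: HepG2 transiently transfected with cis-regulated reporter units. Exposure: 24 h. Analysis: bidirectional, DMSO baseline.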

Assay [18] can be described thus: ATG_ERE_CIS: Attagene CIS-FACTORIAL HepG2 Assay for Estrogen Response Element (ERE) (AID 2282940). The conditions noted are these: HepG2 ERE cis-reporter, Attagene RNA transcript; actives raise or lower the signal. The method in brief: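 HepG2 cells transiently transfected with cis-promoter-driven multiplexed reporter transcription units report endogenous TF activity. After 24 h compound exposure, reporter mRNA is quantified by RT-PCR with capillary electrophoresis fluorescence; bidirectional fitting versus DMSO baseline.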

For assay [19], the target named is Bile acid receptor (Homo sapiens) (UniProt Q96RI1). Put plainly: ATG_IR1_CIS: Attagene CIS-FACTORIAL HepG2 Assay for human Nuclear Receptor Subfamily 1 Group H Member 4 (NR1H4), IR1 submotif (AID 2282946). Conditions: IR1 reporter transcription, actives raise or lower the signal. The method in brief: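 Readout: reporter transcript levels by RT-PCR with fluorescent capillary electrophoresis, from HepG2 cells transiently transfected with multiplexed cis-regulated reporters and dosed 24 h. Gain- or loss-of-signal fitted versus DMSO negative control.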

Assay [20] deals with Hepatocyte nuclear factor 6 (Homo sapiens) (UniProt Q9UBC0). The assay is described as follows: ATG_HNF6_CIS: Attagene CIS-FACTORIAL HepG2 Assay for human Hepatocyte Nuclear Factor 6 (HNF6) (AID 2282952). The conditions noted are these: HepG2 Attagene cis-factorial HNF6 reporter transcription; actives raise or lower the signal. The method in brief: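 Readout: fluorescent reporter-transcript fragments resolved by capillary electrophoresis after RT-PCR, reflecting endogenous factor activity in transfected HepG2. Exposure 24 h. Gain or loss of signal fitted bidirectionally against DMSO.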

Where “and” joins values, the source holds several entries; their conditions need not be identical. Equal entries are not always repeated. A structure can be active in one record and inactive in another. Calls of active or inactive are those of the source. The calls were made as follows: active = hit-call score of the fitted dose curve at least 0.9, where 1 is the maximum; inactive = score below 0.9.

Hypoxia-inducible factor 1-alpha (Homo sapiens), sequence (Q16665 whole entry, looked up): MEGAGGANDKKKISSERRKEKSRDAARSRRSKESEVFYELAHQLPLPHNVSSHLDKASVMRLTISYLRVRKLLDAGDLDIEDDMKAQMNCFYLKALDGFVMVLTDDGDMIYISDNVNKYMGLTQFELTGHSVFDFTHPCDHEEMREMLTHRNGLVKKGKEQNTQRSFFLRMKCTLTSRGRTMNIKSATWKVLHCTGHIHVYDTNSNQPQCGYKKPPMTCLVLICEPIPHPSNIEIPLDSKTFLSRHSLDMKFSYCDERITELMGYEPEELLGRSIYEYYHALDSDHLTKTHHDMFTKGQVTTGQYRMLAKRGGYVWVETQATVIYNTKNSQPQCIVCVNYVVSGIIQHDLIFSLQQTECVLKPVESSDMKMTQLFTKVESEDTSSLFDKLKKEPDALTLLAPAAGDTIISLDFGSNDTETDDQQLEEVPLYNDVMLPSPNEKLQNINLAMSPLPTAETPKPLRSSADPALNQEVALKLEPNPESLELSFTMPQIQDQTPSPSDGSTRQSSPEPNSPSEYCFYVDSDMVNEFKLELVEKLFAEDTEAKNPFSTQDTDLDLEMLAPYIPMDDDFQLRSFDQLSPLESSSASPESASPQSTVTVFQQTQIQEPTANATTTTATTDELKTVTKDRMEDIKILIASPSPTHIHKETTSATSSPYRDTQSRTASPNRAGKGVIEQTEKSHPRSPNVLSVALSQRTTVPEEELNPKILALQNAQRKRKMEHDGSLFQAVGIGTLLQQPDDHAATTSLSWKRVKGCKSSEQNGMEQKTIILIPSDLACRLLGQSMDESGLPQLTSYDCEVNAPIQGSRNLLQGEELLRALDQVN
Hepatocyte nuclear factor 6 (Homo sapiens), sequence (Q9UBC0 whole entry, looked up, the tested form may be a part): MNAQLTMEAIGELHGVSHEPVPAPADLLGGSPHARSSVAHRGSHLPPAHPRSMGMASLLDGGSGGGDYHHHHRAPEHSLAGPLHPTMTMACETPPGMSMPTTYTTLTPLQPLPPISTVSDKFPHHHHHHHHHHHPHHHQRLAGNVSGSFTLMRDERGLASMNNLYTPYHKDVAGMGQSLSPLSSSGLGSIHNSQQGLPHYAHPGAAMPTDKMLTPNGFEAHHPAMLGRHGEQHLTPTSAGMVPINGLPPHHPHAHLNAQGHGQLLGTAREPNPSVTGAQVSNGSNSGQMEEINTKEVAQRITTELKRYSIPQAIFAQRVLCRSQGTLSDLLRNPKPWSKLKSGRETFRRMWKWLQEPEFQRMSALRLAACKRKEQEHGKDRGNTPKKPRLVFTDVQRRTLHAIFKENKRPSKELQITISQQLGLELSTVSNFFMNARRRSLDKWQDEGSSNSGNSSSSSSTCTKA
Heat shock factor protein 1 (Homo sapiens), sequence (Q00613 whole entry, looked up): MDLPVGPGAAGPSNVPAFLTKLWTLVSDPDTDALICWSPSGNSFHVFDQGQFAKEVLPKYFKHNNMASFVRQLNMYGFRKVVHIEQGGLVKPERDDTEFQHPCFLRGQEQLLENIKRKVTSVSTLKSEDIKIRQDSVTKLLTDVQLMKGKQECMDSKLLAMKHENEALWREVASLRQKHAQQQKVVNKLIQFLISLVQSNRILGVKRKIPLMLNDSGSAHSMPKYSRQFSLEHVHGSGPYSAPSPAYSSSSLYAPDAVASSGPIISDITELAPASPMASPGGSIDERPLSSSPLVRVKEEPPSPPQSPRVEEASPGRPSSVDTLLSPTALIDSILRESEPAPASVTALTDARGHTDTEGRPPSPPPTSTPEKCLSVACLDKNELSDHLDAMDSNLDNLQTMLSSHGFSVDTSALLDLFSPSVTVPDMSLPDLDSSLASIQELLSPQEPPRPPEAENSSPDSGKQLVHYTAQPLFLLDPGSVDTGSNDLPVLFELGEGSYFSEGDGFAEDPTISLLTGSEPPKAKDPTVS
Hepatocyte nuclear factor 3-beta (Homo sapiens), sequence (Q9Y261 whole entry, looked up, the tested form may be a part): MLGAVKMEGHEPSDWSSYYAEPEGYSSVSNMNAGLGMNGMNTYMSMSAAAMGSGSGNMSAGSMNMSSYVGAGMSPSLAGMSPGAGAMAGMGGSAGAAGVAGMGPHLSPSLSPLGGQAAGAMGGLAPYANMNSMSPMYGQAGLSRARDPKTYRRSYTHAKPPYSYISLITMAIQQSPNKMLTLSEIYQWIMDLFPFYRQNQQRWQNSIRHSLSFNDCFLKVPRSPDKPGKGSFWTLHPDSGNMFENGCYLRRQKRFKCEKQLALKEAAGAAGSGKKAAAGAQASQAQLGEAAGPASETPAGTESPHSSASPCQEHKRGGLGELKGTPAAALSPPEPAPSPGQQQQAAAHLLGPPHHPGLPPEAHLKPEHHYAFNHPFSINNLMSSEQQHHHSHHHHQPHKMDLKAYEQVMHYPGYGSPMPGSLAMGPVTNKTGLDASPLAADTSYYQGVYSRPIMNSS
Bile acid receptor (Homo sapiens), sequence (Q96RI1 whole entry, looked up): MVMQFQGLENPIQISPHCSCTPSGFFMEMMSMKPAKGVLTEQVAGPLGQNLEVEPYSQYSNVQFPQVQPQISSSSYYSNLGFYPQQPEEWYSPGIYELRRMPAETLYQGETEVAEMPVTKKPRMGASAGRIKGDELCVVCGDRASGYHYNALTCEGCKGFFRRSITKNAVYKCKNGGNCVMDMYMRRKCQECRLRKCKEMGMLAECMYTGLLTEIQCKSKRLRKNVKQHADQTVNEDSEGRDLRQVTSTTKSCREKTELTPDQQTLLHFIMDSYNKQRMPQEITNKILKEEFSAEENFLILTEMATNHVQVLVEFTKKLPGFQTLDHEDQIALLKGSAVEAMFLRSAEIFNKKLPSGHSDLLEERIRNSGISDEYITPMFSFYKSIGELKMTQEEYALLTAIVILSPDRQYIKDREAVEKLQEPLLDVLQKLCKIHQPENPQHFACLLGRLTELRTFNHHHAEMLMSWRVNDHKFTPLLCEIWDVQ

For `CC(C)c1c(C(=O)Nc2ccccc2)c(-c2ccccc2)c(-c2ccc(F)cc2)n1CC[C@@H](O)C[C@@H](O)CC(=O)O`, the AC50 was 28.2 µM (active) in [1]; 94.5 µM (active) and 28.3 µM (active) in [3]; 57.9 µM (active) and 22.5 µM (active) in assay [14]; 61.4 µM (active) and 34.3 µM (active) in [16]; 25.3 µM (active) in [17]. Also, the outcome in [1], in assay [2], in [4], in assay [5], in assay [6] and in [7] was inactive. Besides, the outcome in assay [8], in assay [9], in assay [10], in [11], in assay [12] and in assay [13] was inactive. Moreover, the outcome in assay [15] and in [17] was inactive.
For `O=C(O)CCC(F)(F)C(F)(F)C(F)(F)C(F)(F)C(F)(F)C(F)(F)F`, the result in [1], in assay [2], in [3], in [4], in assay [18] and in assay [5] was inactive. Also, the call in assay [6], in assay [7], in [8], in assay [9], in [19] and in [10] was inactive. Also, the compound was classed as inactive in [11], in assay [12], in [13], in assay [14], in [20] and in assay [15]. For the same compound, the outcome in [16] and in assay [17] was inactive.
For the compound `Nc1cc(Cl)c(-c2cc(Cl)c(N)cc2Cl)cc1Cl`, the result in assay [1], in assay [2], in [3], in assay [4], in assay [18] and in [5] was inactive. Moreover, the result in assay [6], in assay [7], in [8], in assay [9], in assay [19] and in [10] was inactive. Moreover, the result in assay [11], in assay [12], in assay [13], in [14], in [20] and in assay [17] was inactive. Further, the figures for the AC50 in [15] and in assay [16] were 18.1 µM (active) and 13.2 µM (active), respectively.
As for `CCCCCCCCC1CCC(=O)O1` (centres undefined), the result in [1], in assay [2], in assay [3], in assay [4], in assay [18] and in assay [5] was inactive. The compound was called inactive in [6], in assay [7], in assay [8], in assay [9], in [19] and in [10]. The outcome in assay [11], in [12], in assay [13], in assay [14], in assay [20] and in assay [15] was inactive. Besides, the compound was classed as inactive in assay [16] and in [17].
For the compound `COC(=O)C(F)(F)C(F)(F)C(F)(F)F`, the outcome in assay [1], in assay [2], in assay [3], in [4], in [18] and in [5] was inactive. Moreover, the result in assay [6], in [7], in assay [8], in assay [9], in assay [19] and in assay [10] was inactive. In addition, the compound was classed as inactive in [11], in [12], in [13], in assay [14], in assay [20] and in assay [15]. The compound was called inactive in assay [16] and in assay [17].
As for `CCCCCCCCCCCC[N+](C)(C)CCCCCCCCCCCC`, the result in [1], in assay [2], in assay [3], in [4], in assay [18] and in assay [6] was inactive. The outcome in assay [7], in assay [8], in assay [9], in [19], in [10] and in [12] was inactive. In addition, the outcome in assay [13], in [14], in [20] and in assay [15] was inactive. The AC50 is 36.3 µM (active) in assay [5], 100 µM (active) in assay [11], 4.84 µM (active) in [16] and 25.3 µM (active) in [17].

One may read the AC50 as the midpoint of the concentration-response curve, whichever way the signal moves.
